In the library only some 1.8% were active in any assay of this set; here they are far more common.
Vif-APOBEC3G blk = Vif-A3G binding inhibition. Q9HC16. Potency, µM (doses to about 46.1 µM), without a hit: at the top dose activity, negative = active, usual class: inhibitors. AID 602310. 0.076% of 410,000 active. HeLa A3G-eYFP + Vif (tagged APOBEC3G with the HIV-1 protein that degrades it), YFP fluorescence, overnight; also: % is scaled to controls: 0 for no effect and ±100 for the full control effect; nearly all actives have a fitted effect of over 60% in size
Target sequence (Q9HC16 whole entry, looked up): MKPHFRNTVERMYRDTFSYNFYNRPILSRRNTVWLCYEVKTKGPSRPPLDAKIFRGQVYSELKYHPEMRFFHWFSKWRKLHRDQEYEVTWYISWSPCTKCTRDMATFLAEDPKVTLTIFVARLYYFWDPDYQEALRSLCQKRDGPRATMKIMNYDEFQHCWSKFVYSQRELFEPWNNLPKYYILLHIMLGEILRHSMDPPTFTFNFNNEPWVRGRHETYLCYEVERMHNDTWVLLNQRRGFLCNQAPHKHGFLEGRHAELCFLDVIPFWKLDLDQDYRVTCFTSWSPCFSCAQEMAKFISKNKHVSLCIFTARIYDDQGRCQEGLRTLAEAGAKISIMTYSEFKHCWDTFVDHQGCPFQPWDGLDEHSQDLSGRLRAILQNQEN
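Read-out is eYFP fluorescence (Ex 488/Em 500-530) from Vif-expressing HeLa A3G-eYFP cells; more signal means A3G escaped Vif-mediated degradation. Cells plated overnight, compound pinned in, incubated overnight at 37 deg C.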
TrxR1 substrate = rat thioredoxin reductase 1 substrate activity. O89049. purified TrxR1 substrate turnover, NADPH consumption readout. Potency, µM (series often up to 114 µM), for the others: top-dose activity change, negative = substrate turnover. 0.01% of 390,000 active; also: % is scaled to controls: 0 for no effect and ±100 for the full control effect; nearly all actives have a fitted effect of over 50% in size
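Rat TrxR1, dispensed at 90 nM, was prereduced with 400 uM NADPH (final) for 5 min at ~22 deg C, then incubated with compound 15 min before 400 uM selenite. A first-read NADPH fluorescence drop versus no-compound background flagged substrates.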
VDR inhibitor = blocks the human vitamin D receptor; P11473; Potency, µM, for the others: max response, negative = inhibition, actives largely listed as inhibitors; VDR-SRC2-3 peptide fluorescence polarization, 2 h; 0.93% of 400,000 active; also: % is scaled to controls: 0 for no effect and ±100 for the full control effect
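FP read-out; VDR + SRC2-3 coactivator peptide; 23 nl compound by pintool; 2 h RT incubation; reagents held at 4 deg C, protected from light.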
TrxR1 inh = rat TrxR1 inhibition | O89049 | recombinant rTrxR1, NADPH fluorescence consumption, selenite substrate | Potency, µM (doses to about 114 µM), for inactives: at the top dose activity change, negative = inhibition, actives largely listed as inhibitors | 1% of 390,000 active; also: % is scaled to controls: 0 for no effect and ±100 for the full control effect; nearly all actives have a fitted effect of over 65% in size
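Rat TrxR1 (90 nM in the dispensed reagent) was pre-reduced with 400 uM NADPH for 5 min at room temperature, then incubated with compound for 15 min. After 400 uM selenite was added, NADPH fluorescence (Ex 340/Em 450 nm) was followed for 8 min.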
Vif-APOBEC3F blk = blocks the Vif interaction with APOBEC3F; HeLa A3F-eYFP + Vif (tagged APOBEC3F with the HIV-1 protein that degrades it), YFP fluorescence increase; Potency, µM (top dose mostly 46.1 µM), without a hit: top-dose activity, negative = active; 0.2% of 390,000 active; AID 602313; also: % of control where 0% means no effect; nearly all actives have a fitted effect of over 65% in size
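HeLa cells stably expressing Vif plus C-terminally eYFP-tagged A3F were seeded, incubated overnight at 37 deg C, dosed with compound, incubated overnight again at 37 deg C. Yellow fluorescence (Ex 488/Em 500-530) reported blocked Vif-mediated A3F-eYFP degradation.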
* = called active by the depositor; u = inconclusive; x = no result shown; [ ] = another dose, or the depositor's remark. Calls follow the shape of the dose curve; as a rule, active = well fitted curve in the direction sought with a large enough effect; inconclusive = small, poorly fitted or top-dose-only effect, or another doubt; inactive = no such curve, though single readings can be large; an effect the other way counts as inactive or inconclusive. Potency is read from the fitted curve at half-maximal effect.

SMILES | Vif-APOBEC3G blk | TrxR1 substrate | VDR inhibitor | TrxR1 inh | Vif-APOBEC3F blk
Cc1nnc(SCC(=O)c2cc(C)n(-c3c(C)n(C)n(-c4ccccc4)c3=O)c2C)s1 | -3% | -2%[57.1 µM] | 9% | -1%[57.1 µM] | 4%
Cc1ccccc1-c1nc(CS(=O)CC(=O)NC2CCCC2)c(C)o1 (centres undefined) | -2% | 3% | -6% | 26% | 5%
Nc1cccc2c(=O)[nH]ccc12 | x | x | -29% | x | x
Cc1nc2ccc(NC(=O)c3cc(S(=O)(=O)N(C)c4ccccc4)ccc3Cl)cc2s1 | -10% | 7% | -14% | 10% | 22µM*
CN(C)c1ccc(/C=C/c2ccnc3cc(Cl)ccc23)cc1 | u | -3%[0.0914 µM] | x | -11% | x
O=C(/C=C/c1ccco1)N(Cc1cccc(Cl)c1)C1CCS(=O)(=O)C1 (centres undefined) | 2% | 7%[57.1 µM] | -13% | 8.9µM* | 0%
COC(=O)c1ccc(CCc2cc(O)ccc2O)cc1 | u | -15% | u | 56µM* | -7%
Cc1c(C#N)c(=O)c(-[n+]2ccccc2)c([S-])n1-c1ccc(Cl)cc1 | -3% | 3% | u | 50µM* | -1%
CCc1ccc(OCC(=O)Nc2ccc(Cl)c(-c3nc4ncccc4o3)c2)cc1 | x | -6% | -13% | 1% | x
COc1ccc(Cl)c2sc(N(CCN(C)C)C(=O)CCS(=O)(=O)c3ccc(C)cc3)nc12 | 1% | 0%[57.1 µM] | -6% | u | 3%
CC(=O)N/N=C/c1cc(C(C)C)cc(/C=N/NC(C)=O)c1O | u | 2%[57.1 µM] | -10% | 11%[57.1 µM] | 32µM*
C[C@H](N)C(=O)NCC(=O)N[C@H]1CSSC[C@@H](C(=O)O)NC(=O)[C@H](CO)NC(=O)[C@H]([C@@H](C)O)NC(=O)[C@H](Cc2ccccc2)NC(=O)[C@H]([C@@H](C)O)NC(=O)[C@H](CCCCN)NC(=O)[C@H](Cc2c[nH]c3ccccc23)NC(=O)[C@H](Cc2ccccc2)NC(=O)[C@H](Cc2ccccc2)NC(=O)[C@H](CC(N)=O)NC(=O)[C@H](CCCCN)NC1=O | x | x | 0% | x | x
CCC1CC=CC2C1C(=O)N(Cc1ccccc1)C2c1ccoc1 (centres undefined) | u | -6% | 79µM* | u | x
Nc1nc(Sc2ccc(C(F)(F)F)cc2[N+](=O)[O-])n[nH]1 | 0% | 2%[57.1 µM] | 14% | -15%[57.1 µM] | -1%
COc1cccc2c1NC(C(=O)O)C1CC=CC21 (centres undefined) | 0% | 8% | -18% | 13µM* | u
N#Cc1cccc(NC(=S)Nc2ccccc2)c1 | 0% | -4% | -18% | 45µM* | 3%
COc1ccccc1NC(=O)CSc1nnc(N)s1 | 0% | -2%[57.1 µM] | 3% | 13µM* | 4%
COC(=O)c1ccc(=O)c2nc3/c(=C/O)c(O)cc(=O)c3[nH]c12 | 0% | -17% | -11% | 56µM* | 6%
N#CC(=C1Nc2ccccc2N1)S(=O)(=O)c1ccccc1 | -4% | -1%[57.1 µM] | 50µM* | -9%[57.1 µM] | 9%
O=C(Nc1ccc(F)c(Cl)c1)N1CCC(CN2CCc3ccccc3C2)CC1 | 0% | 4% | 4% | 20% | 6%
Cc1cc(NC(=O)COC(=O)c2ccccc2OCCOc2ccccc2)ccc1Br | x | 6% | x | 19% | x
COc1ccc(C=C2C=C(C(C)(C)C)C(=O)C(C(C)(C)C)=C2)cc1OC | -2% | 1% | u | 11µM* | -12%
Cc1nc(NC(=O)c2ccccc2)sc1C | -1% | 1% | 3% | 12% | 12%
CN1C/C(=C/c2ccc(B(O)O)cc2)C(=O)/C(=C/c2ccc(B(O)O)cc2)C1 | x | x | 4.5µM* | x | x
COc1cccc(-c2cc(N(C)Cc3ccco3)ncn2)c1 | x | x | 45µM* | x | x
SMILES | Vif-APOBEC3G blk | TrxR1 substrate | VDR inhibitor | TrxR1 inh | Vif-APOBEC3F blk
CCCOc1ccc(/C=c2\sc3nc(-c4ccco4)nn3c2=O)cc1OCC | -1% | 18% | -13% | 20%[57.1 µM] | u
CCCC(C)NC(=O)c1cc(C(=O)OC)cc([N+](=O)[O-])c1 (centres undefined) | 0% | 0% | -8% | 9% | 6%
Cc1cccc(N2C(=O)CSC23C(=O)N(Cc2cccc(C(F)(F)F)c2)c2ccccc23)c1 (centres undefined) | 3% | -2% | 7% | 8% | 2%
O=C1C=CC(=O)N1N(c1ccccc1)c1ccccc1 | -18% | -9% | 13µM* | u | -4%
C=CCN1c2ccccc2C(=O)CS1(=O)=O | -1% | 13%[57.1 µM] | -8% | 11µM* | 6%
COc1ccc(S(=O)(=O)c2c(Nc3c(C)cccc3C)sc(C(=O)c3ccc(F)cc3)c2N)cc1 | -21% | -9%[57.1 µM] | 4% | -1%[57.1 µM] | -8%
Cc1nc([N+](=O)[O-])c(NCCO)n1Cc1ccccc1 | -1% | 4%[57.1 µM] | 0% | -2%[57.1 µM] | -17%
CC(=O)N1CCN(C2=NC(=O)/C(=C/c3ccc(OS(=O)(=O)c4ccccc4)cc3)S2)CC1 | -1% | -13% | 50µM* | -12% | -1%
CC(=O)N/N=C/c1cc(C)n(-c2ccc(Br)cc2)c1C | -7% | -9% | 2% | -20% | 5%
O=C(CSc1nc2ccccc2c(=O)[nH]1)c1ccc(O)cc1O | -10% | -8% | 4% | 4% | 3%
CCc1ccc(Sc2cc(C(=O)O)c3ccccc3n2)cc1 | -3% | 3%[57.1 µM] | 3% | 14%[57.1 µM] | -19%
CN(C)Cc1ccccc1-c1nccc(N(C)Cc2ccco2)n1 | x | x | -1% | x | x
S=C(c1ccc2c(c1)OCO2)N1CCN(c2cccc(Cl)c2)CC1 | u | 3%[2.29 µM] | u | 8%[2.29 µM] | 0%
CCCC(C)c1nnc(NC(=O)c2cc(C(=O)OC)cc([N+](=O)[O-])c2)s1 (centres undefined) | 4% | -5% | 50µM* | -12% | 1%
CC(=O)N1CCc2c(sc3c2c(=O)n(CCc2ccccc2)c(=O)n3Cc2ccc(F)cc2)C1 | -3% | -10% | -17% | 11% | -2%
COc1cc(-c2nc(S(=O)(=O)c3ccc(C)cc3)c(N3CCOCC3)o2)cc(OC)c1OC | 0% | 1% | 79µM* | u | -20%
COc1ccc(/C=N/NC(=O)c2nc(-c3ccccc3)cc(-c3ccccc3)n2)cc1OC | 0% | 16% | 6% | -5% | 1%
Cc1cccc(Oc2nc3ccccn3c(=O)c2/C=C(\C#N)c2nc3ccccc3s2)c1C | -3% | 7% | u | 9% | -10%
COc1ccc(-c2cc(-c3cccs3)nc3sc(C#N)c(N)c23)cc1 | u | 6% | -4% | 0% | 11µM*
Cc1ccc2c(NC(=S)NC(=O)c3ccccc3)cccc2n1 | 1% | -22% | -6% | 79µM* | u
CCOc1cc(/C=C2\C(=N)N3N=C(S(=O)(=O)CC)SC3=NC2=O)ccc1OC(=O)c1ccco1 | 0% | 2% | 10% | 15% | u
CCOc1cc(/C=C2\COc3ccccc3C2=O)ccc1OCC(=O)N(C)C | u | -5% | 50µM* | u | 4%
COc1ccccc1NC(=O)CSC(N)=O | 1% | 3% | 22µM* | 62% | -2%
O=C(Cc1cc(=O)[nH][nH]1)N/N=C/c1c(Cl)cccc1Cl | -4% | -7% | -27% | 45µM* | 0%
CC(=O)NC1=C(N(C)C2CCS(=O)(=O)C2)C(=O)c2ccccc2C1=O (centres undefined) | -8% | 6%[57.1 µM] | -21% | -43% | 12%
COC(=O)CSc1nnc([C@H](Cc2ccccc2)NC(=O)OC(C)(C)C)o1 | -1% | 0% | 10% | -3% | -10%
